Laboratory results: PubChem BioAssay (EPA / NIEHS)
Where “and” joins values, the source holds several entries; their conditions need not be identical. Identical values can stand only once. The source holds several records for some structures; these can differ, active in one and inactive in another. Calls of active or inactive are those of the source. Rule for the calls: active = hit-call score of the fitted dose curve at least 0.9, where 1 is the maximum; inactive = score below 0.9.

Tests used:
Settings in all cases: mRNA level, 48 h; actives raise or lower the signal
[1] = read-out: Interleukin 6 Receptor (IL6R), IL6R (gene 3570); test: LTEA_HepaRG_IL6R: Life Technologies and Expression Analysis (LTEA) Assay for Interleukin 6 Receptor (IL6R) using HepaRG (AID 2283510)
Summary of the method: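 Readout is IL6R transcript level by TaqMan qRT-PCR, normalized to three housekeeping genes and fitted bidirectionally against 0.5% DMSO controls. Human HepaRG cells received chemicals for 48 h in serum-free induction medium, highest concentration 100 uM.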

[2] = read-out: Potassium channel subfamily K member 1 (KCNK1), KCNK1 (gene 3775); test: LTEA_HepaRG_KCNK1: Life Technologies and Expression Analysis (LTEA) Assay for Potassium channel subfamily K member 1 (KCNK1) using HepaRG (AID 2283511)
Summary of the method: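 Differentiated human HepaRG cells in serum-free induction medium were exposed in duplicate for 48 h to 8 half-log concentrations up to 100 uM in 0.5% DMSO. KCNK1 mRNA was measured by TaqMan qRT-PCR, normalized to ACTB, GAPDH and POLR2A, and fitted bidirectionally versus DMSO.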

[3] = read-out: Keratin 19 (KRT19), KRT19 (gene 3880); test: LTEA_HepaRG_KRT19: Life Technologies and Expression Analysis (LTEA) Assay for Keratin 19 (KRT19) using HepaRG (AID 2283512)
Summary of the method: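 HepaRG, 48 h chemical exposure, 8-pt half-log CRC from 100 uM, 0.5% DMSO vehicle, duplicates. Readout: TaqMan qRT-PCR of KRT19 mRNA, housekeeping-normalized (ACTB/GAPDH/POLR2A). Bidirectional fit vs DMSO baseline.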

[4] = read-out: JUN Transcription Factor, JUN (gene 3725); test: LTEA_HepaRG_JUN: Life Technologies and Expression Analysis (LTEA) Assay for JUN Transcription Factor using HepaRG (AID 2283513)
Summary of the method: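 Cells plated 48 h, medium switched to serum-free induction medium, then dosed 48 h (100 uM top, half-log dilutions, 0.5% DMSO). RNA isolated; JUN measured by qRT-PCR against three housekeeping genes; gain or loss fitted relative to DMSO.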

[5] = read-out: Lipase C (LIPC), LIPC (gene 3990); test: LTEA_HepaRG_LIPC: Life Technologies and Expression Analysis (LTEA) Assay for Lipase C (LIPC) using HepaRG (AID 2283514)
Summary of the method: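 Differentiated human HepaRG cells in serum-free induction medium were exposed in duplicate for 48 h to eight concentrations (top 100 uM, half-log steps, 0.5% DMSO). LIPC mRNA was quantified by TaqMan qRT-PCR, normalized to ACTB, GAPDH and POLR2A, with bidirectional fitting versus DMSO.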

[6] = read-out: Lipoprotein lipase (LPL), LPL (gene 4023); test: LTEA_HepaRG_LPL: Life Technologies and Expression Analysis (LTEA) Assay for Lipoprotein lipase (LPL) using HepaRG (AID 2283515)
Summary of the method: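 Differentiated human HepaRG cells in serum-free induction medium were exposed in duplicate for 48 h to eight half-log concentrations (top 100 uM) in 0.5% DMSO. LPL mRNA was quantified by TaqMan qRT-PCR, normalized to ACTB, GAPDH and POLR2A.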

[7] = read-out: MicroRNA 122 (MIR122), gene 406906; test: LTEA_HepaRG_MIR122: Life Technologies and Expression Analysis (LTEA) Assay for MicroRNA 122 (MIR122) using HepaRG (AID 2283516); note: the transcript read is the microRNA miR-122
Summary of the method: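 HepaRG plated 48 h, switched to serum-free induction medium, then treated in duplicate for 48 h (100 uM top, half-log steps, 0.5% DMSO vehicle). RNA isolated, qRT-PCR performed, concentration-response fitted both directions relative to DMSO.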

MYC, MYC (gene 4609) = test: LTEA_HepaRG_MYC: Life Technologies and Expression Analysis (LTEA) Assay for MYC using HepaRG (AID 2283518)
Summary of the method: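 qRT-PCR read-out of MYC transcript (Fluidigm TaqMan, housekeeping-normalized) after 48 h chemical exposure of HepaRG cells; eight concentrations, top 100 uM, half-log steps. Bidirectional curve fitting against 0.5% DMSO vehicle baseline.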

[8] = read-out: matrix metalloproteinase-3 (MMP3), MMP3 (gene 4314); test: LTEA_HepaRG_MMP3: Life Technologies and Expression Analysis (LTEA) Assay for matrix metalloproteinase-3 (MMP3) using HepaRG (AID 2283519)
Summary of the method: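 Differentiated human HepaRG cells, plated 48 h on collagen I, were exposed in duplicate for 48 h in serum-free induction medium to eight half-log concentrations up to 100 uM in 0.5% DMSO. MMP3 mRNA was quantified by TaqMan qRT-PCR, normalised to ACTB, GAPDH and POLR2A.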

[9] = read-out: Paternally Expressed 10 (PEG10), PEG10 (gene 23089); test: LTEA_HepaRG_PEG10: Life Technologies and Expression Analysis (LTEA) Assay for Paternally Expressed 10 (PEG10) using HepaRG (AID 2283520)
Summary of the method: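 HepaRG, 48 h post-plating → serum-free induction medium → 48 h chemical exposure (duplicate, 8-pt, max 100 uM, half-log, 0.5% DMSO) → lysis in RLT → TaqMan qRT-PCR for PEG10, ACTB/GAPDH/POLR2A normalisation.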

[10] = read-out: Nuclear factor NF-kappa-B p105 subunit (Homo sapiens) (UniProt P19838); test: LTEA_HepaRG_NFKB1: Life Technologies and Expression Analysis (LTEA) Assay for Nuclear Factor Kappa B Subunit 1 (NFKB1) using HepaRG (AID 2283521);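 note: TaqMan qRT-PCR transcript normalised to ACTB GAPDH and POLR2A housekeeping genes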
Summary of the method: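 Differentiated human HepaRG cells were exposed for 48 h in serum-free induction medium to eight concentrations (top 100 uM, half-log steps, 0.5% DMSO), in duplicate. NFKB1 mRNA was measured by TaqMan qRT-PCR, normalized to ACTB/GAPDH/POLR2A, and fitted bidirectionally against DMSO.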

[11] = read-out: Protein phosphatase 2A (PPP2R4), PTPA (gene 5524); test: LTEA_HepaRG_PPP2R4: Life Technologies and Expression Analysis (LTEA) Assay for Protein phosphatase 2A (PPP2R4) using HepaRG (AID 2283522)
Summary of the method: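 Readout is PPP2R4 transcript level by microfluidic qRT-PCR after 48 h chemical treatment of human HepaRG liver cells. Concentrations spanned 100 uM downward in half-log steps; gain or loss of signal was fitted relative to DMSO.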

[12] = read-out: Phosphatase and tensin (PTEN), PTEN (gene 5728); test: LTEA_HepaRG_PTEN: Life Technologies and Expression Analysis (LTEA) Assay for Phosphatase and tensin (PTEN) using HepaRG (AID 2283523)
Summary of the method: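 Differentiated human HepaRG cells, plated 48 h then switched to serum-free induction medium, were exposed in duplicate for 48 h to eight half-log concentrations up to 100 uM in 0.5% DMSO. PTEN mRNA measured by TaqMan qRT-PCR, normalized to ACTB/GAPDH/POLR2A, bidirectional fit versus DMSO.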

[13] = read-out: Nuclear factor erythroid 2-related factor 2 (Homo sapiens) (UniProt Q16236); test: LTEA_HepaRG_NFE2L2: Life Technologies and Expression Analysis (LTEA) Assay for Nuclear factor erythroid 2-related factor 2 (NFE2L2) Transcription Factor using HepaRG (AID 2283527)
Summary of the method: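 Differentiated human HepaRG cells in serum-free induction medium were exposed for 48 h to eight concentrations (top 100 uM, half-log dilutions, 0.5% DMSO), in duplicate. NFE2L2 mRNA was quantified by TaqMan qRT-PCR, normalized to ACTB, GAPDH and POLR2A, with bidirectional fitting versus DMSO.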

[14] = read-out: succinate dehydrogenase complex iron sulfur subunit B (SDHB), SDHB (gene 6390); test: LTEA_HepaRG_SDHB: Life Technologies and Expression Analysis (LTEA) Assay for succinate dehydrogenase complex iron sulfur subunit B (SDHB) using HepaRG (AID 2283528)
Summary of the method: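 HepaRG, 48 h exposure, 8-pt half-log series from 100 uM in 0.5% DMSO, duplicates. Readout: SDHB mRNA by Fluidigm qRT-PCR vs housekeeping genes; bidirectional fit relative to DMSO.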

[15] = read-out: Signal transducer and activator of transcription 3 (Homo sapiens) (UniProt P40763); test: LTEA_HepaRG_STAT3: Life Technologies and Expression Analysis (LTEA) Assay for Signal transducer and activator of transcription (STAT3) using HepaRG (AID 2283529)
Summary of the method: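 Differentiated human HepaRG cells in serum-free induction medium were exposed in duplicate for 48 h to eight half-log concentrations up to 100 uM in 0.5% DMSO. STAT3 mRNA was quantified by TaqMan qRT-PCR, normalized to ACTB, GAPDH and POLR2A, and fitted bidirectionally against DMSO.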

[16] = read-out: matrix metalloproteinase-10 (MMP10), MMP10 (gene 4319); test: LTEA_HepaRG_MMP10: Life Technologies and Expression Analysis (LTEA) Assay for matrix metalloproteinase-10 (MMP10) using HepaRG (AID 2283517)
Summary of the method: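 HepaRG, collagen I, ~100,000 cells/well; serum-free induction medium; 48 h exposure, duplicate, 8-pt half-log to 100 uM, 0.5% DMSO. Readout: TaqMan qRT-PCR, normalized to ACTB/GAPDH/POLR2A; bidirectional fit vs DMSO.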

[17] = read-out: Pyruvate Dehydrogenase Kinase 4 (PDK4), PDK4 (gene 5166); test: LTEA_HepaRG_PDK4: Life Technologies and Expression Analysis (LTEA) Assay for Pyruvate Dehydrogenase Kinase 4 (PDK4) using HepaRG (AID 2283525)
Summary of the method: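 Differentiated human HepaRG cells, pre-cultured 48 h, were exposed in duplicate for 48 h in serum-free induction medium to eight half-log concentrations up to 100 uM in 0.5% DMSO. PDK4 mRNA was quantified by qRT-PCR, normalized to ACTB, GAPDH and POLR2A, bidirectional fitting versus DMSO.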

[18] = read-out: solute carrier (SLC22A1), SLC22A1 (gene 6580); test: LTEA_HepaRG_SLC22A1: Life Technologies and Expression Analysis (LTEA) Assay for solute carrier (SLC22A1) using HepaRG (AID 2283524)
Summary of the method: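 Human HepaRG cells were plated 48 h, switched to serum-free induction medium, then exposed in duplicate for 48 h to 8-point half-log series from 100 uM in 0.5% DMSO. SLC22A1 mRNA measured by qRT-PCR, normalized to ACTB/GAPDH/POLR2A, fitted bidirectionally versus DMSO.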

Measured: AC50

Chain of Nuclear factor NF-kappa-B p105 subunit (Homo sapiens) (P19838 whole entry, looked up): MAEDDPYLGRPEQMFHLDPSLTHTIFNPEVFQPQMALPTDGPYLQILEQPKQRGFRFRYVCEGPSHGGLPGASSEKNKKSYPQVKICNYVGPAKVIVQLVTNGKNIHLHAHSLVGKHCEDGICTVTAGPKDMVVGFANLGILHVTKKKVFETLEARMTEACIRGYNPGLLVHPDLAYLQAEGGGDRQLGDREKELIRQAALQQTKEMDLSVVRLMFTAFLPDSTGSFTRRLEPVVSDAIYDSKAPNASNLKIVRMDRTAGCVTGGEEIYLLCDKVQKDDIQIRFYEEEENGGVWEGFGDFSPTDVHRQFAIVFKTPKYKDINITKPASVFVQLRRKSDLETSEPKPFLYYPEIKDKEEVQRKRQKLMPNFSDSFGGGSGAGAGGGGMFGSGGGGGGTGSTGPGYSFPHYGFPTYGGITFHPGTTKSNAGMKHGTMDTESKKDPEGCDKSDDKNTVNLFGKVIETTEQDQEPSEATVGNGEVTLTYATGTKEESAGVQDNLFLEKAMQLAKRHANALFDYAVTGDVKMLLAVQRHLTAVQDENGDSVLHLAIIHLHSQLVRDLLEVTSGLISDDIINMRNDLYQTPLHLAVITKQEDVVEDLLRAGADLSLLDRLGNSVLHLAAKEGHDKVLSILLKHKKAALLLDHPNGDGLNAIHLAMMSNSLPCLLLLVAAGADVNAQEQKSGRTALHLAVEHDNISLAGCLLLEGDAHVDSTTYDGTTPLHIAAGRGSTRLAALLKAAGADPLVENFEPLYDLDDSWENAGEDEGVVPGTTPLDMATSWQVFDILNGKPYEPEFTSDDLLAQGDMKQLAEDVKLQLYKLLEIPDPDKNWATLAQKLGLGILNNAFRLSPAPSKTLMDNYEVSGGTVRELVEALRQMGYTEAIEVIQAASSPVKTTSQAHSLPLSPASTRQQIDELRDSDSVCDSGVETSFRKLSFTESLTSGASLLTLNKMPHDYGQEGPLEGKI
Chain of Nuclear factor erythroid 2-related factor 2 (Homo sapiens) (Q16236 whole entry, looked up): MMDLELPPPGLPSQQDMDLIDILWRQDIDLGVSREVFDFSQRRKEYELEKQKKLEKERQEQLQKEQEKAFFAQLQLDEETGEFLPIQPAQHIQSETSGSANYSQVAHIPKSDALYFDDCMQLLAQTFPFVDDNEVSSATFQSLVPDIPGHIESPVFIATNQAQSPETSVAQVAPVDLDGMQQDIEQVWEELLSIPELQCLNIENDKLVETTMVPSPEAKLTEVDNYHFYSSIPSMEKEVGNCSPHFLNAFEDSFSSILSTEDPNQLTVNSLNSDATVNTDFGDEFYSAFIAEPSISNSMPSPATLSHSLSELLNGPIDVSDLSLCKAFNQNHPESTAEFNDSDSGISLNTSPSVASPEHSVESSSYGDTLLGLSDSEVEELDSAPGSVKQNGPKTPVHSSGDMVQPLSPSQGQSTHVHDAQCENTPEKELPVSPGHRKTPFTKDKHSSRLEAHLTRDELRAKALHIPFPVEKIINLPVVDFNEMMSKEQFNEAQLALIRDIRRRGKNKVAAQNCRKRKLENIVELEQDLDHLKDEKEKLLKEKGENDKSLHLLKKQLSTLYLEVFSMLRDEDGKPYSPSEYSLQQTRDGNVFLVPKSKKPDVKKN
Chain of Signal transducer and activator of transcription 3 (Homo sapiens) (P40763 whole entry, looked up): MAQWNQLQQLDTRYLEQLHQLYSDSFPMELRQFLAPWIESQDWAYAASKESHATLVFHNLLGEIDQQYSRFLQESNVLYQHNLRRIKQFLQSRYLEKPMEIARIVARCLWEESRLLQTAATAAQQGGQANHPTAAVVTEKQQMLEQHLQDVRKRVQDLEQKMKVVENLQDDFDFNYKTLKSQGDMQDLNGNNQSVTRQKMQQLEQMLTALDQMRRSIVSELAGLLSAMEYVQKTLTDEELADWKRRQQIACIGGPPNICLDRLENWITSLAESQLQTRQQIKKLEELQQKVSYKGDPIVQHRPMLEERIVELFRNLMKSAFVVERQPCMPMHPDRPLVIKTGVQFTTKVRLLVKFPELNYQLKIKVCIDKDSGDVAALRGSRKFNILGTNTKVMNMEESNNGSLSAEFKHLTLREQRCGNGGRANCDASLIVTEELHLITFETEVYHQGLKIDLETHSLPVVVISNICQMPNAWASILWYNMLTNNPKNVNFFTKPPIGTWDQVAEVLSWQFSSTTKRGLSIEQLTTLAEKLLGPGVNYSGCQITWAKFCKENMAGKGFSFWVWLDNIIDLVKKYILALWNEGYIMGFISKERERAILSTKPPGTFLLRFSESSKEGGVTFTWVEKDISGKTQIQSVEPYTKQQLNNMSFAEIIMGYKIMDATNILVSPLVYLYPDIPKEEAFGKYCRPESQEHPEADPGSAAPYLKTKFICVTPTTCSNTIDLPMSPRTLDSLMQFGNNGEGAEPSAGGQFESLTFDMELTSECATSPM

CC(C)(C)C(O)C(Oc1ccc(Cl)cc1)n1cncn1 (centres undefined)
inactive: [1] | [2] | [3] | [4] | [5] | [6] | [7] | MYC, MYC (gene 4609) | [8] | [9] | [10] | [11] | [12] | [13] | [14] | [15]
active: [1] 50 µM | [8] 50 µM | [9] 1.4 µM | [13] 9.92 µM

COc1nn(CSP(=S)(OC)OC)c(=O)s1
not listed: [17] | [18]
inactive: all other assays above

O=C(NC(=O)c1c(F)cccc1F)Nc1ccc(OC(F)(F)C(F)OC(F)(F)F)c(Cl)c1 (centres undefined)
not listed: [16] | [18]
inactive: all other assays above

O=S(=O)(O)C(F)(F)C(F)(F)C(F)(F)C(F)(F)C(F)(F)C(F)(F)C(F)(F)C(F)(F)F
inactive: [1] | [2] | [3] | [4] | [5] | [6] | [7] | [8] | [9] | [11] | [12] | [13] | [14] | [15]
active: [1] 82.9 µM and 90 µM | [3] 33.1 µM and 32.8 µM and 62.9 µM | [5] 76 µM and 50 µM and 48 µM | [6] 61.1 µM | [7] 82.5 µM and 84.5 µM and 48 µM | MYC, MYC (gene 4609) 50 µM [middle of 4 runs] | [11] 50 µM | [13] 58 µM | [14] 9.92 µM

COP(=O)(OC)OC=C(Cl)Cl
not listed: [16] | [17]
inactive: all other assays above
